Assay results from PubChem BioAssay (Tox21).
Results filed as inconclusive are left out. Activity calls are given as the source filed them. Calls come from the whole dose curve; as a rule, active = well fitted curve in the direction sought with a large enough effect in the signal ratio in the repeat runs (not every such curve was filed as active); inconclusive = weak or mixed curves, or a change in a side signal; inactive = no such curve, though single readings can be large or run the other way; the % refers to the signal ratio.

Experiment: qHTS assay to identify small molecule agonists of the NFkB signaling pathway (AID 1159509)
Conditions: NFkB-bla ME-180 cells, beta-lactamase FRET ratio, 5 h; series mostly up to 61 µM
Text: National Center for Advancing Translational Sciences [NCATS]
NIH Chemical Genomics Center [NCGC]
U.S. Environmental Protection Agency [EPA]
National Institutes of Environmental Health Sciences [NIEHS]
National Toxicology Program [NTP]
U.S. Food and Drug Administration [FDA]
Transcription factors and their stimulated target gene expression play pivotal roles across many cellular processes including responses to environmental stimuli. Proper regulation of associated pathways is critical to maintain cell health and function. Constitutive activation of transcription factor pathways has been implicated in tumors as it may block cellular functions such as apoptosis and lead to invasion and metastasis. One important transcription factor that stimulates gene expression in response to cytokines, UV radiation, and other stimuli is nuclear factor-kappa B (NFkB). To measure activation of the NFkB pathway, the CellSensor NFkB-bla ME-180 cell line (Life Technologies, Carlsbad, CA) that stably expresses beta-lactamase reporter gene under the regulation of a NF-kB response element was used. This assay allows measurement of the NFkB pathway activity induced by compounds in a ME-180 cell line. This system quantitates NF-kB activity using a FRET-based assay system where beta-lactamase expression disrupts FRET, allowing for fluorescent measurement of activity. This cell line has been used to screen the Tox21 10K compound library and to identify compounds that induce the NFkB pathway activity.
Tox21 Assay Protocol Summary:
NFkB-bla ME-180 cells were dispensed at 2,000 cells/6 uL of assay medium per well into black wall/clear-bottom 1536-well plates using a Multidrop Combi (ThermoFisher Scientific, Waltham, MA) dispenser. After the assay plates were incubated at 37 C and 5% CO2 for an overnight, 23 nL of compounds dissolved in DMSO, positive controls or DMSO only was transferred to the assay plate by a Pintool station (Kalypsys, San Diego, CA). The assay plates were incubated at 37 C and 5% CO2 for 5 hr. One uL of LiveBLAzer B/G FRET substrate (Life Technologies) was added using a Flying Reagent Dispenser (Aurora Discovery, San Diego, CA) and the plates were incubated at room temperature for 1.5 hr. Fluorescence intensity (405 nm excitation, 460 nm and 530 nm emissions) was measured using an Envision plate reader (PerkinElmer, Shelton, CT).
For `CN(C)CCO`, the outcome was “inactive”. For `CCOC(=O)c1ccccc1C(=O)OCC`, the outcome was “inactive”. In the case of `CCCN(CCC)N=O`, the outcome was “inactive”. In the case of `Cc1cccc([N+](=O)[O-])c1`, the outcome was “inactive”. In the case of `ClCc1cccnc1`, the outcome was “inactive”. In the case of `COC(=O)NC(=S)Nc1ccccc1NC(=S)NC(=O)OC`, the outcome was “inactive”. In the case of `O=[N+]([O-])c1ccc(Oc2ccc(Cl)cc2Cl)cc1`, the outcome was “inactive”. In the case of `CCN(CC)c1ccccc1`, the outcome was “inactive”. For `CC(Br)C(=O)O` (stereo not given), the outcome was “inactive”. For `Nc1ccccc1C(=O)O`, the outcome was “inactive”. With `CON(C)C(=O)Nc1ccc(Cl)c(Cl)c1` the outcome was “inactive”. With `CNC(=O)Oc1ccccc1OC(C)C` the outcome was “inactive”. For `[N-]=[N+]=[N-]`, the outcome was “inactive”. In the case of `ClCCBr`, the outcome was “inactive”. For `CCN(CC)CCO`, the outcome was “inactive”. For `CN(C)[C@@H]1C(=O)C(C(N)=O)=C(O)[C@@]2(O)C(=O)C3=C(O)c4c(O)cccc4[C@@](C)(O)[C@H]3C[C@@H]12`, the outcome was “inactive”. With `CCOP(OCC)OCC` the outcome was “inactive”. In the case of `CN(C)N=O`, the outcome was “inactive”. With `Nc1c(Cl)c(Cl)nc(C(=O)O)c1Cl` the outcome was “inactive”. In the case of `CCCCOC(=O)c1ccccc1C(=O)OCCCC`, the outcome was “inactive”. For `CCOP(=S)(OCC)Oc1cnc2ccccc2n1`, the outcome was “inactive”. For `CN(N=O)c1ccccc1`, the outcome was “inactive”. For `C1CC2OC2CC1C1CO1` (stereo not given), the outcome was “inactive”. In the case of `CC(C)OC(=O)Nc1cccc(Cl)c1`, the outcome was “inactive”. In the case of `CC(C)NC(=O)N1CC(=O)N(c2cc(Cl)cc(Cl)c2)C1=O`, the outcome was “inactive”. With `CCCCCCCCCl` the outcome was “inactive”. With `CN1C(=O)CN=C(c2ccccc2)c2cc(Cl)ccc21` the outcome was “inactive”. With `CC1OC(C)OC(C)O1` (stereo not given) the outcome was “inactive”. In the case of `Clc1ccccc1Cl`, the outcome was “inactive”. For `[O-][Cl+2]([O-])O`, the outcome was “inactive”. In the case of `O=Cc1cccc(Oc2ccccc2)c1`, the outcome was “inactive”. For `C=CC(N)=O`, the outcome was “inactive”. With `COc1ccc2c3c1O[C@H]1[C@@H](O)C=C[C@H]4[C@@H](C2)N(C)CC[C@@]341` the outcome was “inactive”. With `O=[N+]([O-])c1ccc([As](=O)(O)O)cc1` the outcome was “inactive”. In the case of `CC(C)(C)C(O)(CCc1ccc(Cl)cc1)Cn1cncn1` (stereo not given), the outcome was “inactive”. With `C=CCO` the outcome was “inactive”. With `COP(N)(=O)SC` (stereo not given) the outcome was “inactive”. With `Cc1cc(-c2cc(C)c(N)c(C)c2)cc(C)c1N` the outcome was “inactive”. For `O=c1n(Cl)c(=O)n(Cl)c(=O)n1Cl`, the outcome was “inactive”. In the case of `CC(C)C1(C)N=C(c2nc3ccccc3cc2C(=O)O)NC1=O` (stereo not given), the outcome was “inactive”.
